KinaseGlo FLuc: blocks Kinase-Glo luciferase, a counter-screen artifact; 200,000 tested, 0.28% active; Kinase-Glo luciferase, ATP luminescence, 8 min; Q27757; Potency, µM (highest dose often 38.3 µM), inactives show at the highest dose activity change, negative = inhibition, usual class: inhibitors; note: % is set by controls: 0 for no effect and ±100 for the full control effect; nearly all actives have a fitted effect of over 60% in size
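Compound is pinned into ATP-containing buffer (10 uM ATP, imidazole pH 7.2, 7 mM MgCl2). Kinase-Glo luciferase reagent is then added. Light output is recorded following an 8-min room-temperature incubation.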
ELG1 genotox: inducers of genotoxicity in HEK293T ELG1-luciferase cells. Potency, µM (series often up to 46 µM), inactives show top-dose activity change, positive = activation, actives largely listed as activators. HEK293T ELG1-luciferase reporter, luminescence, 16 h. AID 504466. 330,000 tested, 1.3% active; note: % of control where 0% means no effect; nearly all actives have a fitted effect of over 60% in size
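HEK293T cells expressing luciferase-tagged ELG1 were treated with compound or DMSO for 16 hr at 37°C. Luciferase activity was then read after 30 min with ONE-Glo at room temperature; rising signal flags genetic stress.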
SMN2 splice enh: SMN2 splice variant enhancement | 210,000 tested, 2.8% active | HEK293 SMN2-luciferase splicing reporter, luminescence, 30-36 h | Potency, µM (doses to about 46.1 µM), without a hit: at the top dose activity change, positive = activation, usual class: activators | AID 1458; note: % of control where 0% means no effect; nearly all actives have a fitted effect of over 55% in size
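HEK293 cells carry an SMN2 […]–luciferase reporter in which exon 7 inclusion puts luciferase in frame. Cells were plated 10-12 h before compound addition, then incubated 30-36 h at 37C. ONE-Glo luminescence was read; sodium butyrate at 4.5 mM final served as control.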
FLuc modulator: counter-screen for miR-21 project: firefly luciferase inhibitors or activators. AID 588342. purified FLuc, Km substrates, luminescence inhibition. Potency, µM (highest dose often 57.5 µM), for the others: at the top dose activity change, negative = inhibition, actives largely listed as inhibitors. P08659. 360,000 tested, 6.9% active;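 note: plate controls were vehicle for no effect and reference inhibitor for full effect; nearly all actives have a fitted effect of over 55% in size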
Target sequence (P08659 whole entry, looked up): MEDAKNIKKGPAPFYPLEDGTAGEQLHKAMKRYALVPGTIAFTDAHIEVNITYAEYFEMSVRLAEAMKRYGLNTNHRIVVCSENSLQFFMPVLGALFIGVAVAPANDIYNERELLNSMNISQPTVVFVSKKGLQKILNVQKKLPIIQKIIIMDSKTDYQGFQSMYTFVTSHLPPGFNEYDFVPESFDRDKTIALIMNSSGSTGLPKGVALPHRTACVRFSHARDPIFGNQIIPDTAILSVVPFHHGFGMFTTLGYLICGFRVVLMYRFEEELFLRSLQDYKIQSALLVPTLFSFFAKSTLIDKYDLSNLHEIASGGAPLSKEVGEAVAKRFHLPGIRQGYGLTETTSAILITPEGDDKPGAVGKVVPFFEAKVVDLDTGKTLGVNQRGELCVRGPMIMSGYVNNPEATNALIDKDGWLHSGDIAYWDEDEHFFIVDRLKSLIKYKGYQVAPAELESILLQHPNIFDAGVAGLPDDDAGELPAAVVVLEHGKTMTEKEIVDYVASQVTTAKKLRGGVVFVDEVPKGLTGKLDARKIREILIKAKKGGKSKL
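Purified P. pyralis luciferase (10nM final) with 10uM D-luciferin and 10uM ATP (Km levels) in 50mM Tris acetate pH 7.5, 10mM Mg acetate, 0.01% Tween-20, 0.05% BSA; qHTS 6-point titration, ~60 µM downward; luminescence read.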
NPC1 promoter act: NPC1 promoter activation; Huh7 NPC1 promoter luciferase reporter, 24 h; Potency, µM (top dose mostly 9.22 µM), inactives show at the highest dose activation, most hits filed as activators; 320,000 tested, 2.4% active; AID 485313; note: % of control where 0% means no effect; nearly all actives have a fitted effect of over 60% in size
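NPC1 promoter–luciferase Huh7 cells; 24 h compound; luminescence.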
Rab9 prom act: activates the Rab9 promoter. Huh7 Rab9 promoter-luciferase reporter, luminescence, 24 h. 320,000 tested, 2.8% active. Potency, µM (series often up to 9.22 µM), without a hit: at the top dose activation, negative = inhibition, usual class: activators; note: % of control where 0% means no effect; nearly all actives have a fitted effect of over 60% in size
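Using Huh7 cells stably transfected with Rab9 promoter–luciferase, compounds were incubated 24 h at 37 °C, 5% CO2; luciferase luminescence was read 10 min after reagent addition.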
Starred values were filed as active, the others as inactive; ? = inconclusive; . = not tested or not shown; [ ] = another dose, or the depositor's remark. The list is not random: actives were taken first. Their share in the collection is about 7.3%. Calls come from the whole dose curve; as a rule, active = well fitted curve in the direction sought with a large enough effect; inconclusive = small, poorly fitted or top-dose-only effect, or another doubt; inactive = no such curve, though single readings can be large; an effect the other way counts as inactive or inconclusive. Potency is the fitted concentration of half-maximal effect.

SMILES | KinaseGlo FLuc | ELG1 genotox | SMN2 splice enh | FLuc modulator | NPC1 promoter act | Rab9 prom act
Cc1ccc(NS(=O)(=O)c2cc(C(=O)O)ccc2Cl)cc1C | 0% | . | . | . | . | .
CCCc1cc(C(=O)N(C2CCCCC2)C2CCCCC2)no1 | -3% | -8% | -11% | 3% | -3% | -7%
Cc1ccc(CNC(=O)c2cnc(N3CCCCC3)c3ccccc23)cc1 | . | . | . | -13% | . | .
O=C(Nc1cccs1)Nc1ccccc1Cl | -11% | ? | -56% | 27µM* | 14% | 22%
O=C(c1ccco1)N1CCN(c2ncnc3c(-c4ccc(Cl)cc4)nsc23)CC1 | . | ? | . | 6µM* | 1% | 9%
Cc1ccc(C(=O)NCC(=O)OCC(=O)NCCNC(=O)COC(=O)CNC(=O)c2ccc(C)cc2)cc1 | . | 3% | . | 8% | -5% | 0%
O=C(OCCN1CCOCC1)c1ccc(Cl)cc1Cl | . | 9% | . | 24µM* | 1% | -1%
O=C(COc1ccccc1[N+](=O)[O-])Nc1ccc(-c2nc3ccccc3s2)cc1 | . | . | . | -3% | . | .
Cc1ccsc1/C=N/NC(=O)c1sccc1C | ? | ? | 11µM* | 5.4µM* | 2.5µM* | 3.2µM*
CC(=O)c1cc(-c2ccccc2)n(CC(=O)NCc2ccccc2C)c1C | . | . | -7% | -6% | . | .
CN1CCN(C(CNC(=O)C(=O)Nc2ccccc2)c2ccc3c(c2)OCO3)CC1 (stereo not given) | . | . | . | -1% | . | .
N#Cc1c(/N=C/c2ccc(-c3ccc(C(=O)O)c(Cl)c3)o2)sc2c1CCCC2 | . | 8% | . | 2.4µM* | 1% | -4%
COc1ccc(/C(C)=N/Nc2ccc(C(=O)O)cc2)cc1OC | 2% | ? | ? | 6.7µM* | 0.63µM* | 1.3µM*
Cn1c(=NC(=O)c2ccccc2[N+](=O)[O-])sc2cc(S(C)(=O)=O)ccc21 | -6% | 8.2µM* | 2.2µM* | 0.54µM* | 0.35µM* | 0.56µM*
Cc1cc2ncn(C(=O)c3ccc4c(c3)OCO4)c2cc1C | -3% | 3% | -14% | ? | -13% | 8%
COCc1nc2oc3ccc(C)cc3c(=O)c2cc1C(=O)OC | . | ? | . | 11µM* | ? | 1.8µM*
CCOC(=O)CNC(=O)c1ccc(C)cc1 | -8% | 10% | 10% | 13µM* | 0% | 2%
COc1cccc2cc(C(=O)OC(C)C(=O)c3ccc(C)cc3)c(=O)oc12 (stereo not given) | . | 4% | . | 4% | 0% | 18%
O=C(Cc1ccccc1)c1ccc(Cl)cc1 | . | 4% | . | ? | -2% | 0%
COc1ccc(-c2cc(OC)c3ccccc3n2)cc1 | 1% | -1% | 9% | 19µM* | -2% | -2%
c1ccc2[nH]c(CN3CCCCCC3)nc2c1 | 1% | 10% | -3% | 1% | 2% | 3%
Cc1ccc(NC(=O)CCn2c(=S)oc3ccccc32)cc1 | 6% | 10% | 9% | 0% | -3% | -1%
COc1cc2oc(=O)c3c4c(cc5ccc(c1CCN(C)C)c2c53)OCO4 | 0% | . | 11% | . | . | .
O=C(O)c1cccc(NC(=O)c2cn(-c3ccccc3)nc2-c2ccncc2)c1 | 0% | -4% | -3% | 17µM* | -1% | -3%
CN=c1scc(-c2ccc(Br)cc2)n1C | -3% | 1% | -5% | -17% | 1% | -5%
COc1ccc(NC(=O)O/N=C/c2ccc(N(C)C)cc2)cc1 | . | 7% | . | 21µM* | 17% | 19%
Cc1ccc2c(c1)c1nc3ccccc3nc1n2C | . | ? | . | 6.7µM* | 2% | 3%
Cc1nc2ccccc2n1CCc1nc2c3ccccc3nc(SCc3cccc(F)c3)n2n1 | . | . | . | 0% | . | .
CCc1cc(CNC(=O)c2cc(COc3ccc(C)nc3)on2)on1 | . | ? | . | 17µM* | ? | ?
Cc1cccnc1NC(=O)COc1ccc2c(c1)CCC2 | . | 9.2µM* | . | 17µM* | ? | ?

Screening data: PubChem, National Center for Advancing Translational Sciences (NCATS)
